Calls of active or inactive are those of the source. The calls were made as follows: active = hit-call score of the fitted dose curve at least 0.9, where 1 is the maximum; inactive = score below 0.9.
Experiments:
Settings in all cases: mRNA level, 48 h; actives raise or lower the signal
[1] = read-out: Fatty Acid-Binding Protein 1 (FABP1), FABP1 (gene 2168); experiment: LTEA_HepaRG_FABP1: Life Technologies and Expression Analysis (LTEA) Assay for Fatty Acid-Binding Protein 1 (FABP1) using HepaRG (AID 2283494)
In short: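 HepaRG, 48 h post-plating switched to serum-free induction medium, then dosed 48 h (duplicate, 8 pts, ≤100 uM, 0.5% DMSO). RNA → Fluidigm TaqMan qRT-PCR, FABP1 normed to ACTB/GAPDH/POLR2A. Bidirectional curve fit vs DMSO.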

[2] = read-out: Cytochrome P450 4A22 (Homo sapiens) (UniProt Q5TCH4); experiment: LTEA_HepaRG_CYP4A22: Life Technologies and Expression Analysis (LTEA) Assay for Cytochrome P450 4A22 (CYP4A22) using HepaRG (AID 2283495)
In short: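 Differentiated HepaRG cells in serum-free induction medium exposed 48 h in duplicate to eight half-log concentrations up to 100 uM in 0.5% DMSO. CYP4A22 mRNA quantified by TaqMan qRT-PCR, normalized to ACTB, GAPDH and POLR2A; bidirectional fit versus DMSO.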

[3] = read-out: Cytochrome P450 7A1 (Homo sapiens) (UniProt P22680); experiment: LTEA_HepaRG_CYP7A1: Life Technologies and Expression Analysis (LTEA) Assay for Cytochrome P450 7A1 (CYP7A1) using HepaRG (AID 2283496)
In short: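 Gene expression endpoint in human HepaRG liver cells treated for 48 h with test chemicals (up to 100 uM, 0.5% DMSO). Values come from bidirectional concentration-response fitting versus DMSO.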

[4] = read-out: Glutathione S-Transferase (GSTA2), GSTA2 (gene 2939); experiment: LTEA_HepaRG_GSTA2: Life Technologies and Expression Analysis (LTEA) Assay for Glutathione S-Transferase (GSTA2) using HepaRG (AID 2283497)
In short: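 HepaRG, 48 h dosing, 8-pt half-log CRC from 100 uM, 0.5% DMSO vehicle, n=2; RNA → Fluidigm TaqMan qRT-PCR; GSTA2 vs ACTB/GAPDH/POLR2A; gain/loss fit vs DMSO.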

[5] = read-out: Glutamate-cysteine ligase catalytic (GCLC), GCLC (gene 2729); experiment: LTEA_HepaRG_GCLC: Life Technologies and Expression Analysis (LTEA) Assay for Glutamate-cysteine ligase catalytic (GCLC) using HepaRG (AID 2283498)
In short: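 Read-out is GCLC transcript level by Fluidigm-based TaqMan qRT-PCR, normalized to three housekeeping genes and fitted in both directions relative to 0.5% DMSO. Human HepaRG cells received chemicals for 48 h, up to 100 uM.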

[6] = read-out: growth arrest and DNA damage 45 (GADD45G), GADD45G (gene 10912); experiment: LTEA_HepaRG_GADD45G: Life Technologies and Expression Analysis (LTEA) Assay for growth arrest and DNA damage 45 (GADD45G) using HepaRG (AID 2283499)
In short: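 Differentiated human HepaRG cells, 48 h post-plating, exposed 48 h in serum-free induction medium to 8 half-log concentrations (top 100 uM, 0.5% DMSO) in duplicate. GADD45G mRNA measured by Fluidigm TaqMan qRT-PCR, normalized to ACTB, GAPDH, POLR2A; bidirectional fit versus DMSO.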

[7] = read-out: Glutamate-cysteine ligase regulatory (GCLM), GCLM (gene 2730); experiment: LTEA_HepaRG_GCLM: Life Technologies and Expression Analysis (LTEA) Assay for Glutamate-cysteine ligase regulatory (GCLM) using HepaRG (AID 2283500)
In short: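 Human liver HepaRG cultures receive test chemicals for 48 hours at up to 100 uM in 0.5% DMSO. GCLM expression is measured by qRT-PCR and analysed for increases or decreases against vehicle.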

[8] = read-out: Glutathione S-transferase M3 (GSTM3), GSTM3 (gene 2947); experiment: LTEA_HepaRG_GSTM3: Life Technologies and Expression Analysis (LTEA) Assay for Glutathione S-transferase M3 (GSTM3) using HepaRG (AID 2283501)
In short: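 Differentiated human HepaRG cells were exposed in duplicate for 48 h in serum-free induction medium, 8 points from 100 uM top in half-log steps, 0.5% DMSO. GSTM3 mRNA was measured by TaqMan qRT-PCR, normalized to ACTB, GAPDH and POLR2A; bidirectional fit versus DMSO.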

[9] = read-out: Heat shock 70 kDa protein 1 (HSPA1A), gene 3303; experiment: LTEA_HepaRG_HSPA1A: Life Technologies and Expression Analysis (LTEA) Assay for Heat shock 70 kDa protein 1 (HSPA1A) using HepaRG (AID 2283502)
In short: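 HSPA1A induction in human HepaRG liver cells is measured after 48 h of chemical treatment (100 uM maximum, 0.5% DMSO vehicle). Expression comes from qRT-PCR normalized to endogenous controls.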

[10] = read-out: 3-Hydroxy-3-Methylglutaryl-CoA Synthase 2 (HMGCS2), HMGCS2 (gene 3158); experiment: LTEA_HepaRG_HMGCS2: Life Technologies and Expression Analysis (LTEA) Assay for 3-Hydroxy-3-Methylglutaryl-CoA Synthase 2 (HMGCS2) using HepaRG (AID 2283504)
In short: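 Human HepaRG cells in serum-free induction medium were exposed in duplicate for 48 h to 8-point half-log series from 100 uM top in 0.5% DMSO. HMGCS2 mRNA measured by TaqMan qRT-PCR, normalised to ACTB, GAPDH, POLR2A; bidirectional fit versus DMSO.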

[11] = read-out: HGF (gene 3082); experiment: LTEA_HepaRG_HGF: Life Technologies and Expression Analysis (LTEA) Assay for Hepatocyte Growth Facto (HGF) using HepaRG (AID 2283505)
In short: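 Differentiated HepaRG cells in serum-free induction medium exposed 48 h in duplicate, 8 half-log concentrations from 100 uM in 0.5% DMSO. HGF mRNA by qRT-PCR, normalised to ACTB, GAPDH, POLR2A; bidirectional fitting.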

[12] = read-out: Insulin Like Growth Factor 1 (IGF1), IGF1 (gene 3479); experiment: LTEA_HepaRG_IGF1: Life Technologies and Expression Analysis (LTEA) Assay for Insulin Like Growth Factor 1 (IGF1) using HepaRG (AID 2283506)
In short: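 Using human HepaRG liver cells, IGF1 transcript induction or suppression is measured 48 h after dosing across eight concentrations capped at 100 uM. Values derive from bidirectional concentration-response fitting with DMSO as baseline.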

[13] = read-out: Intercellular Adhesion Molecule 1 (ICAM1), ICAM1 (gene 3383); experiment: LTEA_HepaRG_ICAM1: Life Technologies and Expression Analysis (LTEA) Assay for Intercellular Adhesion Molecule 1 (ICAM1) using HepaRG (AID 2283507)
In short: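 Differentiated human HepaRG cells in serum-free induction medium exposed 48 h in duplicate to 8 half-log concentrations (top 100 uM, 0.5% DMSO). ICAM1 mRNA quantified by TaqMan qRT-PCR, normalized to ACTB, GAPDH and POLR2A; bidirectional fitting versus DMSO.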

[14] = read-out: Insulin-like growth factor-binding protein 1 (IGFBP1), IGFBP1 (gene 3484); experiment: LTEA_HepaRG_IGFBP1: Life Technologies and Expression Analysis (LTEA) Assay for Insulin-like growth factor-binding protein 1 (IGFBP1) using HepaRG (AID 2283508)
In short: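 HepaRG cells, plated 48 h then switched to serum-free induction medium, exposed in duplicate for 48 h to 8-point half-log series from 100 uM in 0.5% DMSO. mRNA measured by qRT-PCR, normalized to ACTB/GAPDH/POLR2A; bidirectional fit versus DMSO.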

[15] = read-out: Interleukin 6 (IL6), IL6 (gene 3569); experiment: LTEA_HepaRG_IL6: Life Technologies and Expression Analysis (LTEA) Assay for Interleukin 6 (IL6) using HepaRG (AID 2283509)
In short: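 HepaRG, ~100,000 cells/well, 48 h pre-culture; serum-free induction medium; cmpd 8-pt half-log from 100 uM, 0.5% DMSO, duplicate, 48 h. Lysis in RLT, TaqMan qRT-PCR; gain or loss vs DMSO.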

[16] = read-out: Interleukin 6 Receptor (IL6R), IL6R (gene 3570); experiment: LTEA_HepaRG_IL6R: Life Technologies and Expression Analysis (LTEA) Assay for Interleukin 6 Receptor (IL6R) using HepaRG (AID 2283510);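 as to AC50: TaqMan qRT-PCR signal normalized to ACTB GAPDH and POLR2A housekeeping genes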
In short: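 Concentration-response in human liver HepaRG cells: eight concentrations from 100 uM downward by half-logs, 48 h exposure, 0.5% DMSO vehicle. IL6R mRNA change measured by qRT-PCR and fitted in both directions relative to vehicle.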

[17] = read-out: Potassium channel subfamily K member 1 (KCNK1), KCNK1 (gene 3775); experiment: LTEA_HepaRG_KCNK1: Life Technologies and Expression Analysis (LTEA) Assay for Potassium channel subfamily K member 1 (KCNK1) using HepaRG (AID 2283511)
In short: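 Gain or loss of KCNK1 mRNA is the read-out, quantified by qRT-PCR against three housekeeping genes after 48 h chemical treatment of human HepaRG liver cells. Concentrations ran from 100 uM downward in half-log steps, vehicle 0.5% DMSO.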

[18] = read-out: Keratin 19 (KRT19), KRT19 (gene 3880); experiment: LTEA_HepaRG_KRT19: Life Technologies and Expression Analysis (LTEA) Assay for Keratin 19 (KRT19) using HepaRG (AID 2283512)
In short: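 Differentiated HepaRG cells in serum-free induction medium, exposed 48 h in duplicate to 8 half-log concentrations up to 100 uM in 0.5% DMSO. KRT19 mRNA by qRT-PCR, normalized to ACTB, GAPDH, POLR2A; bidirectional fit vs DMSO.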

[19] = read-out: JUN Transcription Factor, JUN (gene 3725); experiment: LTEA_HepaRG_JUN: Life Technologies and Expression Analysis (LTEA) Assay for JUN Transcription Factor using HepaRG (AID 2283513)
In short: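 Human HepaRG liver cells receive test chemicals in 0.5% DMSO for 48 h across an eight-point range topping at 100 uM. Expression changes in JUN are scored in both directions against the DMSO vehicle.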

Measured: AC50

O=C(Nc1ccccc1)Nc1ccnc(Cl)c1
inactive: [6] | [13] | [17] | [19]
active: [1] 71.3 µM | [2] 28.4 µM | [3] 81.3 µM | [4] 24.9 µM | [5] 83 µM | [7] 84.8 µM | [8] 80.4 µM | [9] 84.2 µM | [10] 28.6 µM | [11] 78 µM | [12] 28.3 µM | [14] 63.4 µM | [15] 93.9 µM | [16] 76.2 µM | [18] 28.1 µM

CCCCOC(=O)c1ccccc1C(=O)OCCCC
inactive: all assays above

CCOC(=O)C(Cl)Cc1cc(-n2nc(C)n(C(F)F)c2=O)c(F)cc1Cl (configuration not stated)
inactive: all assays above

CCOP(=S)(OCC)SCn1c(=O)oc2cc(Cl)ccc21
not listed: [12] | [18]
inactive: all other assays above

CS/C(C)=N/OC(=O)N(C)SN(C)C(=O)O/N=C(\C)SC
active: [3] 9.92 µM
inactive: all other assays above

Cc1c(F)c(F)c(COC(=O)C2C(/C=C(\Cl)C(F)(F)F)C2(C)C)c(F)c1F (configuration not stated)
active: [1] 63.1 µM | [12] 69.4 µM
inactive: all other assays above

Reference: PubChem BioAssay (EPA / NIEHS)
